Laboratory results as given in the supplement of paper PMC6555819.

Experiments:
Assay in all cases: PBM binding z-score (relative to random genomic background probes); higher = stronger binding; sequences stand for … in GC…GCGATTGACAGCGTAGAATGAAGG
[1] = test system: FXR:RXRa (NR concentration 270 nM, RXRa partner concentration 90 nM)
Method in brief: (§1)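 Ligand-free nuclear receptor dimers were applied to custom Agilent 4×180K protein-binding microarrays whose double-stranded probes carried direct-repeat seeds, single-nucleotide variants, half-site ablations and random human genomic background sequences in 34-nt variable regions. Incubation lasted 1 h. Binding z-scores were computed against the random background probes from regression-normalized fluorescence.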

[2] = test system: LXRa:RXRa (NR concentration 270 nM, RXRa partner concentration 90 nM)
Method in brief: as §1

[3] = test system: LXRa homodimer (NR concentration 270 nM)
Method in brief: as §1

[4] = test system: LXRb:RXRa (NR concentration 270 nM, RXRa partner concentration 90 nM)
Method in brief: as §1

[5] = test system: LXRb homodimer (NR concentration 270 nM)
Method in brief: as §1

[6] = test system: PPARa:RXRa (NR concentration 270 nM, RXRa partner concentration 90 nM)
Method in brief: as §1

[7] = test system: PPARg:RXRa (NR concentration 180 nM, RXRa partner concentration 90 nM)
Method in brief: as §1

[8] = test system: PPARg:RXRa 270nM:90nM, anti-RXR (NR concentration 270 nM, RXRa partner concentration 90 nM)
Method in brief: as §1

[9] = test system: PPARg:RXRa 30nM:10nM, anti-RXR (NR concentration 30 nM, RXRa partner concentration 10 nM)
Method in brief: as §1

[10] = test system: PPARg:RXRa 90nM:30nM, anti-RXR (NR concentration 90 nM, RXRa partner concentration 30 nM)
Method in brief: as §1

[11] = test system: PPARg:RXRa DBDmut IVT, anti-RXR (DBD mutation: RXRa K156A/R161A, NR concentration 270 nM, RXRa partner concentration 90 nM)
Method in brief: as §1

[12] = test system: PPARg:RXRa IVT, anti-PPARg (NR concentration 270 nM, RXRa partner concentration 90 nM)
Method in brief: as §1

[13] = test system: PPARg DBDmut:RXRa IVT, anti-PPARg (DBD mutation: PPARg1 K132A/R137A, NR concentration 270 nM, RXRa partner concentration 90 nM)
Method in brief: as §1

[14] = test system: PPARg DBDmut IVT, anti-PPARg (DBD mutation: PPARg1 K132A/R137A, NR concentration 270 nM)
Method in brief: as §1

[15] = test system: PPARg homodimer (NR concentration 180 nM)
Method in brief: as §1

[16] = test system: PXR:RXRa (NR concentration 270 nM, RXRa partner concentration 90 nM)
Method in brief: as §1

[17] = test system: PXR homodimer (NR concentration 270 nM)
Method in brief: as §1

[18] = test system: RARa:RXR (NR concentration 270 nM, RXRa partner concentration 90 nM)
Method in brief: as §1

[19] = test system: RARa homodimer (NR concentration 270 nM)
Method in brief: as §1

[20] = test system: RARb:RXRa (NR concentration 270 nM, RXRa partner concentration 90 nM)
Method in brief: as §1

Sequence	PBM binding z-score [1]	PBM binding z-score [2]	PBM binding z-score [3]	PBM binding z-score [4]	PBM binding z-score [5]	PBM binding z-score [6]	PBM binding z-score [7]	PBM binding z-score [8]	PBM binding z-score [9]	PBM binding z-score [10]	PBM binding z-score [11]	PBM binding z-score [12]	PBM binding z-score [13]	PBM binding z-score [14]	PBM binding z-score [15]	PBM binding z-score [16]	PBM binding z-score [17]	PBM binding z-score [18]	PBM binding z-score [19]	PBM binding z-score [20]
AGTTAAAGTTCATCTAGGTAACGTAAGATATGCT	6.36	6.33	5.76	3.75	2.33	4.67	4.77	4.99	2	4.03	1.51	3.39	1.68	1.41	2.77	4.75	6.53	3.23	2.39	4.79
TCGAGTCGGTTACCAATGGGGCATTCAGCTTTCT	-0.293	-0.101	-0.421	0.26	-0.784	0.0956	-0.641	0.163	0.773	0.526	0.844	-0.0532	-0.399	-0.375	-0.537	-0.204	-0.793	-0.238	-0.811	0.0866
TCTGCTAGGTCAACGATGGTCAGCTAATCTGCTA	3.45	2.96	-0.225	1.44	-0.144	3.19	2.69	3.14	1.76	2.48	4.23	4.22	0.762	0.898	1.44	1.67	-0.856	2.46	-0.93	4.01
GCTGCTAGGTCAGGTTTGTCAGCTAACGGGTACG	0.8	0.465	-0.141	0.304	-0.389	0.943	0.265	0.692	-0.284	0.389	3.26	1.92	-0.625	-0.587	0.518	0.229	-0.27	0.51	-0.0516	2.95
AATACAGGGTCACTAGGCCTGAGTAGGTACGAAT	6.29	4.71	0.651	3.72	0.544	5.53	6.71	5.29	2.26	4.42	2.96	4.76	1.25	1.34	2.04	2.85	0.251	3.86	0.431	4.06
GCTAGCAGGCCACTTGGGTCACTCAATGACGGGC	0.0158	-0.115	-0.748	0.0102	-0.778	0.888	0.483	0.199	-0.326	-0.355	1.43	1.32	-1.04	-0.967	-0.431	0.269	-0.237	0.575	-0.207	1.34
CGTCCAAGGTCAGAGACGTCAGTGAATGCCGAGT	4.49	2.77	-0.161	1.87	-0.32	3.7	1.97	2.41	0.132	1.48	2.2	1.74	-0.306	-0.0249	1.43	2.14	0.599	2.75	0.197	4.37
TCTCGGAGGACACGAAAGATCAGAGCTCGACATC	-0.277	0.0528	-0.431	-0.144	-0.969	0.328	0.493	0.915	2.54	1.17	1.5	0.155	-0.549	-1.75	-1.47	-0.243	-0.552	-0.0104	-0.742	1.17
TCTGGTAGATCAAGCAGGTTAAGAAAGCCTGAGT	-0.292	-0.109	-0.642	0.00998	-1.25	0.171	-0.556	0.81	2.17	1.5	1.17	-0.178	-0.408	-0.683	-0.462	0.159	0.156	0.213	-0.519	-0.0969
AGTCAAAGTTCAGAACGAGGTAACGTAAAGCACG	4.06	3.73	1.34	1.78	0.533	3.26	4.48	4.72	1.77	4.12	0.0651	2.1	0.709	0.236	1.58	3.14	1.5	2.94	0.271	4.01
GCGTGTAGATCAAGGTTAAGAAAGACTAAGCTAA	0.359	0.939	-0.369	0.539	-0.757	1.28	0.0821	0.373	-0.0969	0.289	-0.0954	0.359	-0.293	-0.542	0.178	0.409	0.176	1.16	-0.389	0.791
ATCTCTAGGTAAAGTTCAGTGAAAGATCGATAGA	1.38	2.08	1.69	1.3	0.964	2.35	3.26	4.38	2.33	3.93	2.6	2.6	1.37	0.916	1.68	2.11	1.93	1.86	1.27	2.86
ATTAGCAGGCCAAGGGTCACTCAAGATTAGTCCG	2.8	2.8	0.436	2.69	-0.147	4.73	7.98	7.44	6.52	7.55	0.795	3.76	0.0508	0.161	1.61	3.2	-0.179	4.06	0.0408	3.62
CGAACTAGGTCAGAACAGGACAGTGAGGGATGAT	1.59	0.807	-0.0765	0.315	-0.376	2.96	5.04	4.45	1.74	3.43	7.05	7.16	2.36	0.0779	0.578	0.829	0.211	1.06	0.238	2.94
CGTCCAAGGTCAGAGAGGTCAATGAATGCCGAGT	6.53	5.92	4.51	5.64	0.884	5.36	3.79	4.67	1.52	3.58	3.1	3.52	-0.295	-0.854	5.37	6.76	13.7	6.55	3.02	5.17
ATATGTAGGGTACATCCGGGTCATTCAGGCTATG	1.96	2.96	1.43	2.4	1.27	3.89	4.04	3.53	1.46	2.33	5.82	6.25	2.33	1.87	1.74	4.11	9.27	3.12	0.779	1.73
CAAACTAGGTCACGAAGGGTCAAAGTCGAATGAC	7.24	7.09	4.6	6.6	1.09	6.41	10.1	7.95	7.11	8.2	8.44	9.09	5.43	4.14	6.07	6.48	1	7.14	2.56	5.29
CCGACTGGCGCAAAGGTTACCATACTCAGTACGA	0.725	1.29	-0.0542	1.78	-0.938	3.45	5.96	6.74	4.81	6.59	0.771	2.5	-1.09	-0.747	0.747	1.7	-0.233	2.04	-0.0622	1.75
CCGACTGGGGCATAGGTTACCATACTCAGTACGA	-0.122	-0.0807	-0.232	0.581	-1.1	3.58	8.18	7.34	6.9	7.37	2.91	4.3	-0.132	-0.537	0.866	0.141	-0.441	0.637	-0.24	0.735
